Compound activity deposited in PubChem by National Center for Advancing Translational Sciences (NCATS).
D2 ag-1 = human D2 receptor agonism in beta-arrestin assay; P14416; DiscoveRx PathHunter D2 beta-arrestin, luminescence, 90 min; 100% = 57 uM dopamine signal; activation, % (no concentration beside the values); hit rate 0.084% among 360,000; in the data active = activation above about 40%; inconclusive = between about 15% and that limit
Target sequence (P14416 whole entry, looked up): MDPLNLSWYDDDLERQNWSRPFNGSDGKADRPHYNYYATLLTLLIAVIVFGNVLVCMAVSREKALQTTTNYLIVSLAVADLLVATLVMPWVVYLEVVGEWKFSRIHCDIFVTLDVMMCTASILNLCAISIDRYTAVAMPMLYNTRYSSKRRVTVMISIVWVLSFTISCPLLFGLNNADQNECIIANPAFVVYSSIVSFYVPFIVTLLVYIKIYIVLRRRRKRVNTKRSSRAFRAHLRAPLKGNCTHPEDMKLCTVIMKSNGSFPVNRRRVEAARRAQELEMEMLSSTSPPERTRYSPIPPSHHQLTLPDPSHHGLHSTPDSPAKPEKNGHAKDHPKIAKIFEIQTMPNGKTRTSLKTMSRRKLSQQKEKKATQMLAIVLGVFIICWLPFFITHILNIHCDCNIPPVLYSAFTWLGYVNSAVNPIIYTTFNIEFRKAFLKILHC
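Agonist mode: compounds alone added to overnight-plated D2 PathHunter cells for 90 min at 37 C, with 57 uM final dopamine (EC100) defining full response. Beta-arrestin recruitment detected by chemiluminescent reagent, read after 1 h at ambient temperature.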
D2 PAM-1 = positively modulates the human D2 dopamine receptor allosterically | HEK293 T-REx D2, calcium flux, EC20 dopamine potentiation | potentiation, % at 10 µM | P14416 | hit rate 0.34% among 340,000;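 active = potentiation over 3 SD above the plate norm, cut at about 30% in these data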; also: 0% is about no effect
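Tetracycline-induced HEK293 T-REx cells force-coupled to calcium signalling expressed D2; compounds were pin-added after a 10 s baseline, read kinetically 180 s, then an EC20 dopamine challenge followed with a further 180 s calcium read.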
D2 ag-2 = D2 dopamine receptor (human) agonism; HEK293 T-REx D2 cells, calcium flux agonist mode; activation, % at 2 µM; hit rate 0.53% among 340,000; AID 485358;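 active = activation over 3 SD above normal in the single-dose calcium agonist read, cut at about 30% in these data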; also: 0% is about no effect
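Agonism is scored from calcium flux in a force-coupled, inducible HEK293 cell line expressing D2, read kinetically for 180 s after compound addition against dopamine controls.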
D2 PAM-2 = positive allosteric modulators of human D2 dopamine receptor. P14416. DiscoveRx D2 beta-arrestin cells, luminescence, 90 min; 100% = 57 uM dopamine signal. potentiation, % (no concentration beside the values). hit rate 0.23% among 360,000. AID 624464; in the data active = potentiation above about 50%; inconclusive = mostly about 30% to 49%
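PathHunter beta-arrestin assay in DiscoveRx D2 cells. Compounds were added with an EC20 of dopamine (50 nM final) for 90 min at 37 deg C. Luminescence was read 1 h after detection reagent, with 57 uM dopamine as the EC100 control.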
D2 antagonist = antagonists of human D2 dopamine receptor; P14416; HEK293 TREx D2 cells, calcium flux, dopamine EC80; inhibition, % at 10 µM; hit rate 2% among 340,000; in the data active = inhibition above about 30%; inactive = below that, where a call was filed; also: 0% is about no effect
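Cells plated overnight at 30 C with tetracycline; no-wash calcium dye, 30–90 min RT; 10 s baseline; compound pinned; 180 s read; EC80 dopamine added; another 180 s read.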
* marks the source's active call; other numbers are inactive results. Hits are enriched below; roughly 2.4% of the tested compounds scored in any of these assays.

`Nc1nc(NCCc2ccccc2)nc(NCCO)c1[N+](=O)[O-]` gave D2 ag-1 -1.5, D2 PAM-1 34.0*, D2 ag-2 -0.2, D2 PAM-2 -5.8 and D2 antagonist 1.4.
Screening N=C1/C(=C\c2coc3ccccc3c2=O)C(=O)N=C2SC=CN12 returned D2 ag-1 -5.1, D2 PAM-1 -3.7, D2 ag-2 116.6*, D2 PAM-2 -18.8 and D2 antagonist -0.3.
Screening C[C@H](N)c1nnc(SCC(=O)c2ccc(Cl)cc2)o1 returned D2 ag-1 0.5, D2 PAM-1 8.4, D2 ag-2 1.5, D2 PAM-2 9.6 and D2 antagonist 40.4*.
For O=C(OCC12CC3CC(CC(C3)C1)C2)c1ccc(NCc2cc(O)ccc2O)cc1 the results were D2 ag-1 inconclusive and D2 PAM-2 55.3*.
`CCCN1CCN(c2nc(-c3cccs3)nc3ccccc23)CC1` gave D2 ag-1 -2.2, D2 PAM-1 -15.0, D2 ag-2 -0.7, D2 PAM-2 -42.5 and D2 antagonist 36.6*.
`COc1ccccc1N1CCN(C(=O)C2CCN(S(=O)(=O)c3ccc4c(c3)CC(C)N4C(C)=O)CC2)CC1` (centres undefined) gave D2 ag-1 -2.1, D2 PAM-1 -12.1, D2 ag-2 0.6, D2 PAM-2 -9.3 and D2 antagonist -13.4.
`O=C(Nc1cccs1)Nc1cccnc1Cl` gave D2 ag-1 -2.9, D2 PAM-1 -4.7, D2 ag-2 -2.5, D2 PAM-2 0.1 and D2 antagonist 36.7*.
`Cc1ccc(-c2c(C)n3c4c(=O)n(C)c(=O)n(C)c4nc3n2CCCO)cc1` gave D2 PAM-1 10.9 and D2 ag-2 0.1.
`O=[N+]([O-])c1ccc(Cl)c(S(=O)(=O)N2CCCCCC2)c1` gave D2 ag-1 0.1, D2 PAM-1 10.3, D2 ag-2 -0.3, D2 PAM-2 70.5* and D2 antagonist -5.1.
For O=[N+]([O-])c1ccc2ncnc(N3CCN(Cc4ccc5c(c4)OCO5)CC3)c2c1 the results were D2 ag-1 inconclusive, D2 PAM-1 -19.4, D2 ag-2 77.5*, D2 PAM-2 -27.3 and D2 antagonist 101.2*.
For CCN1CCN(CCNC(=O)c2ccc3c(c2)N(Cc2ccc(F)cc2)C(=O)c2ccccc2S3=O)CC1 (centres undefined) the results were D2 ag-1 -2.5, D2 PAM-1 -19.5, D2 ag-2 1.4, D2 PAM-2 -39.5 and D2 antagonist 55.0*.
`O=c1c2ccccc2n(Cc2ccccc2Cl)c(=O)n1CCc1ccccc1` gave D2 PAM-1 -3.5 and D2 ag-2 0.6.
CC(=O)N1CCc2cc(CNS(=O)(=O)c3ccc(Cl)s3)ccc21 was read as D2 PAM-1 -3.6 and D2 ag-2 0.4.
For Cn1c(=O)c2cc(C(=O)N3CCN(c4ccc(Cl)cc4)CC3)sc2c2ccccc21 the results were D2 PAM-1 14.7 and D2 ag-2 -0.1.
`Cc1nn(-c2ccccc2)c(C)c1C(=O)NCc1cccs1` gave D2 ag-1 -1.8, D2 PAM-1 -2.5, D2 ag-2 0.0, D2 PAM-2 2.6 and D2 antagonist -3.1.
Screening COc1ccc(CC(=O)NNC2=Nc3cccc4cccc2c34)cc1 returned D2 ag-1 -2.5, D2 PAM-1 -22.8, D2 ag-2 0.3, D2 PAM-2 -20.4 and D2 antagonist 26.7.
Screening CCN1CCc2c(sc(N)c2C#N)C1 returned D2 ag-1 43.4*, D2 ag-2 0.1, D2 PAM-2 inconclusive and D2 antagonist 4.2.
Screening CC1Cc2ccccc2N1C(=O)COC(=O)c1ccc([N+](=O)[O-])o1 (centres undefined) returned D2 ag-1 11.9 and D2 PAM-2 58.0*.
Screening CC(=O)Nc1cc[n+](C(C)C(=O)c2ccc(Br)cc2)cc1 (centres undefined) returned D2 ag-1 -3.8, D2 PAM-1 -22.6, D2 ag-2 0.1, D2 PAM-2 -25.1 and D2 antagonist 53.9*.
